# From PubChem
# KB-3-1 tox: KB-3-1 parental cell cytotoxicity. KB-3-1 viability, CellTiter-Glo ATP luminescence, 72 h. Potency, µM (titrated, usually from 46.1 µM), actives largely listed as cytotoxic. 1.4% of 400,000 active; further: nearly all actives have a fitted effect of over 60% in size
#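 KB-3-1 cells, DMEM (no phenol red) + 10% FBS; compound by pin transfer, 72 h, 37 °C. Readout: CellTiter-Glo luminescence after 10 min. Data normalized, curve-fitted.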
# SW480 rerep: induces DNA re-replication in SW480 colon adenocarcinoma cells; SW480 DNA re-replication, Hoechst DNA content imaging, 48 h; Potency, µM (top dose mostly 46.1 µM), actives largely listed as activators; 1.8% of 340,000 active; AID 624297; further: nearly all actives have a fitted effect of over 55% in size
#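 First, 250 cells per well were seeded. Next, compound or vehicle (23 nL) was pinned in, plates sat 48 hr at 37 C. Finally Hoechst was added for 40 min before fluorescence scanning.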
# KB-V1 cytotox: KB-V1 MDR subline cytotoxicity; KB-V1 MDR cells viability, CellTiter-Glo, 72 h; Potency, µM (series often up to 46.1 µM), actives largely listed as cytotoxic; 3.4% of 400,000 active; further: nearly all actives have a fitted effect of over 60% in size
#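 KB-V1, DMEM (no phenol red) + 10% FBS; cpd pin-transferred, titration series; 72 h, 37 degrees C; CellTiter-Glo, luminescence. Data normalized, curve-fit.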
# MCF10A rerep: induces DNA re-replication in MCF 10a normal breast cells; Potency, µM (titrated, usually from 46.1 µM), actives largely listed as activators; MCF 10A DNA re-replication, Hoechst nuclear intensity, 48 h; 2.9% of 350,000 active; further: nearly all actives have a fitted effect of over 50% in size
# HT1080 IDH1KD tx: toxicity to HT-1080 IDH1 knockdown cells (counter line); 2% of 360,000 active; HT-1080 IDH1 knockdown viability, ATP luminescence, 48 h; Potency, µM (top dose mostly 46.1 µM), most hits filed as cytotoxic
#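 Assay cells: HT-1080 with IDH1 knockdown, 750 per well, RPMI/5% FBS. Exposure: 48 h at 37 °C following 2 h pre-incubation. Read: CellTiter-Glo luminescence; fitted concentration-response, curve class assigned.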
# HT1080NT lethal: kills 2HG-producing HT-1080-NT fibrosarcoma cells; HT-1080-NT fibrosarcoma viability, CellTiter-Glo ATP luminescence, 48 h; 1.6% of 360,000 active; Potency, µM (series often up to 46.1 µM), usual class: cytotoxic;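 further: NT is the 2HG producing partner of a matched IDH1 knockdown line; nearly all actives have a fitted effect of over 55% in size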
#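 750 cells/well, RPMI + 5% FBS; 2 h settle, compound pin-transfer, 48 h at 37 degrees C. CellTiter-Glo 10 min RT, luminescence. Normalized to DMSO and media-only wells.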
# A number is an active result; . = inactive; ? = inconclusive; / = not tested or not shown; [ ] = another dose, or the depositor's remark. Compounds with a hit are over-represented: about 7.9% of the library has one in this group of screens. The call rests on the fitted dose curve; in most records, active means well fitted curve in the direction sought with a large enough effect; inconclusive means small, poorly fitted or top-dose-only effect, or another doubt; inactive means no such curve, though single readings can be large; an effect the other way counts as inactive or inconclusive.
SMILES,KB-3-1 tox,SW480 rerep,KB-V1 cytotox,MCF10A rerep,HT1080 IDH1KD tx,HT1080NT lethal
COc1ccc(NC(=O)C(=O)NCCN2CCN(C(=O)c3ccco3)CC2)cc1,.,.,.,.,.,.
Cn1c(NC(=O)c2cccnc2)nc2ccccc21,.,.,16.4µM,.,.,.
Cc1ccc(NC(=O)C2CCN(S(=O)(=O)c3ccc4c(c3)CC(C)N4C(=O)C3CCC3)CC2)nc1 (stereo not given),?,.,?,.,?,.
Cc1cc(C)c2[nH]c(=O)c(C(c3nnnn3C(C)(C)C)N(Cc3ccco3)CC3CCCO3)cc2c1 (stereo not given),.,.,.,.,.,.
O=C(NCCCN1CCOCC1)c1ccc2c(=O)n(Cc3ccccc3)c(=S)[nH]c2c1,.,.,.,.,16µM,18µM
Cc1cc(C)c(NC(=O)CSC2=Nc3ccccc3C3=NC(CC(=O)NCc4cccs4)C(=O)N23)c(C)c1 (stereo not given),.,/,.,/,/,/
CN1CCN(c2ccc(NC(=O)c3ccc([N+](=O)[O-])o3)cc2Cl)CC1,?,1.5µM,?,1.5µM,12µM,5.8µM
Cc1nc2ccc(NC(=S)NCc3ccccc3)cc2nc1C,.,.,?,.,.,.
CCOc1ccc(NC(=O)N2CCC(N3CCCCC3)CC2)cc1,.,/,.,/,/,/
O=C(O)c1ccccc1C(=O)NNc1ccc(F)cc1,.,.,.,?,8.2µM,?
CN(Cc1ccc(Cl)c(Cl)c1)C(=O)c1cccc(S(=O)(=O)N2CCN(Cc3ccccc3)CC2)c1,9.2µM,.,.,.,.,.
CC(C)CCN(C(=O)c1cn2ccccc2n1)c1c(N)n(Cc2ccccc2)c(=O)[nH]c1=O,.,.,.,.,.,.
COC(=O)c1cccc(Cn2c(Cl)c(/C=N/Nc3ccccc3C)sc2=O)c1,.,10µM,?,26µM,.,.
COc1ccc(OC)c(C2C(C#N)=C(N)N(N(C)C)C3=C2C(=O)CC(C)(C)C3)c1 (stereo not given),.,.,.,.,.,.
COc1ccc(/C=N/Nc2nonc2N)cc1,?,.,21µM,.,.,.
COc1ccc(CN(C)C(=O)CNC(=O)c2sc3ccccc3c2Cl)c(OC)c1OC,?,.,5.8µM,.,.,.
Cc1ccc(NCC(=O)N/N=C\C(Br)=C\c2ccccc2)cc1,.,.,.,.,16µM,?
O=C(CCCN1C(=O)c2ccccc2C1=O)Nc1c2c(nc3c1CCC3)CCC2,.,.,.,.,.,.
COc1ccc(OC)c2sc(N(CCN(C)C)C(=O)/C=C/c3cccs3)nc12,?,?,?,?,16µM,18µM
Fc1cccc(/C=N/Nc2nccnc2Cl)c1,?,.,5.8µM,.,14.6µM,11.6µM
CN(C)CCCNC(=O)/C(=C/c1ccc(-c2ccc([N+](=O)[O-])cc2)o1)NC(=O)c1ccccc1,.,?,.,?,.,.
O=C1CCCC(O)=C1C1C2=C(CCCC2=O)Oc2ccccc21 (stereo not given),.,.,.,.,.,.
CCc1ccc(CNC(=O)c2cc3n(n2)CCCN(Cc2ccccc2)C3=O)cc1,.,/,?,/,/,/
CCN(CC)c1ccc(/C=N/NC(=O)c2ccc3nc[nH]c3c2)c(O)c1,?,21µM,.,.,2.1µM,?
Cc1cccnc1NC(=S)Nc1ncccc1C,?,.,.,.,.,.
SMILES,KB-3-1 tox,SW480 rerep,KB-V1 cytotox,MCF10A rerep,HT1080 IDH1KD tx,HT1080NT lethal
CCc1nc2c(OCc3ccc(F)cc3)cccn2c1N(C)C(=O)COc1ccccc1,23.1µM,/,6.51µM,/,?,?
Cc1nc(Cl)c(C(=O)NC(=O)Nc2cccc(C(F)(F)F)c2)c(C)c1[N+](=O)[O-],10µM,?,?,.,.,.
CSc1ccc(C(=O)c2[nH]c(=O)[nH]c2C)cc1,.,.,5.8µM,.,.,.
FC(F)(F)c1cccc(NC(=S)Nc2cccc(NC(=S)Nc3cccc(C(F)(F)F)c3)n2)c1,?,?,?,?,23.1µM,?
COc1ccc(CN2CCOCC2)cc1OC,.,.,.,.,.,.
CCN(CC)c1ccc(/C=N/N=C(N)N)c(O)c1,?,16µM,?,4.1µM,1.6µM,1µM
Cc1cccc(Cn2c(Sc3nc(C)cs3)nc3c2c(=O)[nH]c(=O)n3C)c1,.,.,4.1µM,.,.,.
CCc1c(C)sc(NC(NC(C)=O)(C(=O)OC)C(F)(F)F)c1C#N (stereo not given),.,.,.,.,.,.
CCOc1ccc(N2CC(C(=O)Nc3ccc4c(c3)OCO4)CC2=O)cc1 (stereo not given),.,.,.,.,.,.
CCOC(=O)c1ccccc1NC(=O)c1ccc(Cl)c(S(=O)(=O)N2CCOCC2)c1,.,.,7.3µM,.,.,.
CN(CC(=O)Nc1ccccc1Cl)C(=O)c1cccc(S(=O)(=O)N2CCN(Cc3ccccc3)CC2)c1,.,.,?,?,.,20.6µM
c1ccc(CN2CCOCC2)cc1,.,?,.,.,.,.
COc1ccc(C2CC(c3cccs3)=NN2C(=O)CSc2nnnn2C)cc1OC (stereo not given),.,.,.,.,.,.
CCOCCn1ccc2c(OCC(=O)Nc3cc(OC)ccc3OC)cccc2c1=O,.,?,16.4µM,?,.,.
COc1ccc(NC(=O)c2cccnc2)c([N+](=O)[O-])c1,16µM,16µM,?,?,?,?
CCc1ccc(-c2cc(C)no2)cc1S(=O)(=O)Nc1ccc(Cl)cc1,?,/,16µM,/,/,/
CCOC(=O)c1cc(C)n(Cc2cccc(OC)c2OC)c1C,.,.,?,?,.,.
CCN1C(=O)c2cccc3c(S(=O)(=O)NCc4ccco4)ccc1c23,.,?,.,12µM,?,.
Cc1nc(C(=O)Nc2ccc(Cl)cc2Cl)nn1-c1cc(OC(C)C)c(Cl)cc1Cl,.,.,.,?,.,.
Cc1ccc(C(O)(c2ccccc2)c2ccccc2C(C)N(C)C)c(C)c1 (stereo not given),.,.,18.4µM,.,?,?
O=C(c1ccccc1O)N1N=C(c2ccccc2)CC1(O)C(F)(F)F (stereo not given),.,?,.,21µM,.,.
Cc1ccc(NS(=O)(=O)c2cc([N+](=O)[O-])ccc2NNC(=S)Nc2cc(C)ccc2C)c(C)c1,21µM,?,2.9µM,?,?,?
NC(=O)c1ccccc1NC(=O)CSc1nc2c(c(=O)[nH]1)CCCC2,.,.,.,.,16µM,12µM
